Reference: PubChem BioAssay AID651821 (The Scripps Research Institute Molecular Screening Center, 2012)
In all, about 370,000 compounds went through this assay and about 4,700 (1.3%) were called active.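 How the source made its calls: active means inhibition above the plate cutoff, the mean of all test compounds on that plate plus 3 SD (cut at about 35% in these data); inactive means the rest.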 Shown is part of a subset that was picked to be rich in actives.

Assay: binders of r(CAG) RNA repeats, primary screen, biochemical, fluorescence (AID 651821);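 further: 0% = DMSO alone and 100% = 100 µM mitoxantrone as full dye displacement; higher means more dye released from RNA so lower well fluorescence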
Conditions: r(CAG) RNA repeat, TO-PRO-1 dye displacement fluorescence; at 3 µM; stronger effect = higher value

inhibition, active:
CCc1ccc(OC(C)C(=O)Nc2ccc(S(=O)(=O)Nc3cc(C)on3)cc2)cc1 (centres undefined) 36.2%, O=C(Nc1cccc(Cl)c1)Nc1ccccc1NS(=O)(=O)c1cccs1 48.5%, Cc1ccc2cc(/C=N/Nc3ccc(C(=O)O)cc3)c(Cl)nc2c1 41.6%, Cc1nnc(SC(C(=O)Nc2cc(Cl)cc(Cl)c2)c2ccccc2)[nH]c1=O (centres undefined) 80.2%, COc1cccc(-c2coc3cc4oc(=O)c(CC(=O)O)c(C)c4cc23)c1 46.5%, CC(Oc1ccc2c(-c3ccccc3)cc(=O)oc2c1)C(=O)NC(Cc1c[nH]c2ccccc12)C(=O)O (centres undefined) 42.8%, Cc1sc(NC(=O)c2ccc3ncsc3c2)c(C(N)=O)c1C 35.7%, Cc1ccc(Nc2nc(CSc3nnnn3-c3ccccc3)cc(=O)[nH]2)cc1 46.6%, Cc1cc(C(=O)N/N=C/c2ccc(O)c([N+](=O)[O-])c2)c(C)n1-c1ccc(F)cc1 40.9%, Cc1oc2c(F)c(F)c(F)c(F)c2c1S(=O)(=O)Nc1cccc(C(F)(F)F)c1 53.7%, N#Cc1c(-c2ccccc2)nc(SCc2cccc(C(F)(F)F)c2)[nH]c1=O 91.1%, CCOC(=O)C1Nc2ccc(C(F)(F)F)cc2C2C=CCC12 (centres undefined) 60.5%, O=C(O)CC/C(=C\c1cc2c(cc1Br)OCO2)c1nc2ccccc2s1 38.8%, COc1cc(NC(=O)c2ccccc2NS(=O)(=O)c2ccc(Cl)s2)cc(OC)c1 84.6%

inhibition, inactive:
O=C(Nc1nncs1)c1cccc(S(=O)(=O)N2CCCCC2)c1 0.89%, CC(c1c[nH]c2ccccc12)c1c(-c2ccccc2)n(C)c2ccccc12 (centres undefined) 8.54%, COC(=O)c1ccc(CN2C(=O)[C@]3(OCCC=C[C@H]3C)c3c(Br)cccc32)cc1 0.13%, COc1ccccc1C(=O)NCCC(=O)NN1C(=O)NC2(CCCCC2)C1=O -4.93%, Cc1c(C(=O)Nc2cccc(Cl)c2)cn2c(nc3ccccc32)c1C#N 0.68%, O=S1(=O)c2ccc(Br)cc2OC[C@H](Cc2ccccc2)N1Cc1cn(Cc2ccccc2)nn1 9.1%, Nn1c(SCC(=O)N2c3ccccc3Sc3ccccc32)nnc1-c1n[nH]c2c1CCC2 12.9%, COCc1c(C(=O)N/N=C(\C)c2ccncc2)nnn1-c1nonc1N -1.16%, COc1ccc(-c2csc3ncnc(Oc4ccc5c(C)cc(=O)oc5c4)c23)cc1 0.56%, COc1ccc(-c2ccc3c(n2)CCCN3S(=O)(=O)c2ccc(C)cc2)cc1 4.71%, COc1cccc(-c2cc(CNC(=O)[C@@H](Cc3ccccc3)NC(=O)[C@H]3O[C@@H](n4cnc(C(N)=O)n4)[C@H](O)[C@@H]3O)no2)c1 6.53%, N#CC1(NC(=O)COC(=O)Cc2n[nH]c(=O)c3ccccc23)CCCCC1 -1.83%, Nc1[nH]c(/C=C2/CCCCC2n2[nH]c(=O)n(-c3ccccc3)c2=O)c(Cc2ccccc2)[n+]1Cc1ccccc1 (centres undefined) 8.51%, O=C(C1CCN(S(=O)(=O)c2ccccc2)CC1)N1CCN(C2CCCCC2)CC1 2.76%, COc1ccc(/C=C2\CC3(OC(C)=O)CCCN2C3)cc1 (centres undefined) -0.3%, CCCC[C@H]1C2CC(OC(=O)NCc3ccccc3)C(C2)[C@H]2CCCCN21 (some centres undefined) 2.74%, C[C@H]1CN([C@@H](C)CO)C(=O)CCCn2nncc2CO[C@@H]1CN(C)C(=O)Nc1ccc(N2CCN(C)CC2)cc1 4.52%, O=C(NC(=S)Nc1ccc(S(=O)(=O)Nc2ncccn2)cc1)c1cccc(Br)c1 5.78%, C#CCCN([C@H](C(=O)OC)C(C)C)S(=O)(=O)c1ccc(F)cc1Br 2.16%, COC(=O)[C@]12C[C@H](CC(=O)NCc3ccccc3)C(=O)N(CCC3=CCCCC3)C1=C[C@H](C(C)C)O[C@@H]2C1CC1 3.49%, CCc1ccc(C(=O)CSc2nnc(C)c(=O)[nH]2)cc1 1.9%, CCC(C(=O)Nc1ncccn1)(C(F)(F)F)C(F)(F)F -0.05%, COc1ccc(S[C@]2(C(=O)N(C)C)CC(=O)N(c3ccc(OC)cc3)[C@@H]2c2ccc(OC)cc2)cc1 2.57%, Cc1ccc(C(=O)Nc2c(C#N)c(C)c(C)n2Cc2ccccc2)cc1 0.41%, O=C(c1ccccc1)c1ccc(-c2ccccc2C(=O)NC2CCCCN(Cc3ccc(Cl)cc3)C2=O)cc1 (centres undefined) 12.5%, CCCc1cc(=O)[nH]c(SCC(=O)Nc2ccc(S(=O)(=O)N3CCCC3)cc2)n1 15.7%, COc1cccc(NC(=O)N(C)C[C@@H]2OCc3cn(nn3)CCCC(=O)N([C@@H](C)CO)C[C@H]2C)c1 1.49%, Cc1ccc(-c2csc(NCCc3nc4cc(Cl)c(Cl)cc4n3CCOCCO)n2)cc1 17.1%, CCOC(=O)N1C(=O)C[C@](Sc2ccc(C)cc2)(C(=O)OC)[C@H]1c1ccccc1 -2.71%, COC(=O)[C@]12C[C@H](CC(=O)NCCCN3CCCC3=O)C(=O)N(CCc3ccc(OC)c(OC)c3)C1=C[C@H](COCc1ccccc1)O[C@@H]2C 3.23%, O=C1c2cccc3cccc(c23)C(=O)N1c1cccc(O)c1 4.62%, CCOc1ccc(N(CC(=O)Nc2c(C)n(C)n(-c3ccccc3)c2=O)S(=O)(=O)c2ccc(Cl)s2)cc1 1.32%, COc1ccc(CCNS(=O)(=O)c2ccc(Cl)s2)cc1OC -4.15%, COc1cc(C(=S)NC2CCCCC2)ccc1O 4.7%, CC(=O)N1c2ccc(S(=O)(=O)N3CCC(C(=O)NCc4ccc(F)cc4)CC3)cc2CC1C (centres undefined) 1.14%, CC(=O)OCCN1CCCC12CCC(c1ccccc1)CC2 (centres undefined) 2.02%, CCC(=O)Nc1ccc2c(c1)C(=O)N(C)[C@H]1CC[C@H](CC(=O)NCCOC)O[C@@H]1CO2 -0.44%, CCC(=O)OCCCN1C(=O)CCC12CCC(c1ccccc1)CC2 (centres undefined) -0.66%, O=S(=O)(NCCc1ccc(Cl)cc1)c1cccs1 -4.34%, COc1ccc(S(=O)(=O)Nc2cc(C)on2)cc1NC(C)=O 3.85%, Nc1ncnc2c1ncn2[C@@H]1O[C@H](C(=O)N[C@@H](CCc2ccccc2)C(=O)N2CCCN(Cc3cccs3)CC2)[C@@H](O)[C@H]1O 1.07%, C[C@@H]1ON(C)[C@H]2C[C@H]3c4cc(N5CCOCC5)ccc4CCN3C[C@@H]12 0.67%, COc1ccc(N2CCN(CCNS(=O)(=O)c3ccc(Cl)s3)CC2)cc1 -0.11%, CCOC(=O)c1c(NC(=O)CN2C(=O)NC3(CCC(C)CC3)C2=O)sc(C)c1CC (centres undefined) -14%, COc1ccccc1-c1nnc(NC(=O)c2ccc3ncsc3c2)o1 10.6%, COC(=O)[C@]12C[C@H](CC(=O)NCc3ccccc3)C(=O)N(CCc3ccc(OC)c(OC)c3)C1=C[C@H](C(C)(C)C)O[C@@H]2C -2.21%, Cc1coc2cc3oc(=O)c(CCC(=O)O)c(C)c3cc12 -1.41%, COc1cc(NC(=O)COc2ccccc2Cl)ccc1NC(=O)C(C)C -5.61%, CC(c1ccc(N)cc1)c1cn(C)c2ccccc12 (centres undefined) 7.15%, C=CCN1C(=O)[C@@H](CC(=O)NCCCCc2ccccc2)[C@]2(C(=O)OCC)CCCCC/C=C/12 3.6%, COc1ccccc1C(=O)NC(CCSC)C(=O)NNC(=O)c1ccccc1C (centres undefined) -5.48%, COC(=O)[C@]12C[C@H](CC(=O)NCc3ccc(C)o3)C(=O)N(CCC3=CCCCC3)C1=C[C@H](C(C)(C)C)O[C@@H]2C 0.73%, COC(=O)c1scc(C)c1NC(=O)CSc1ccc(Cl)cc1 -5.15%, CC1CC(C)CN(S(=O)(=O)c2ccc(C(=O)NN3CCOCC3)cc2)C1 (centres undefined) -3.03%, Cc1cc(NS(=O)(=O)c2ccc(NC(=S)NC(=O)c3ccc(F)cc3Cl)cc2)no1 33.1%, CCN(CC)C(=O)CC[C@H]1CC[C@]2(CCCN(Cc3ccc(Cl)cc3)C2)O1 -2.21%, O=C(CSc1nc2ccccc2s1)NN=Cc1ccc(O)cc1O 11%, C/C(CC(=O)N1CCN(C=O)CC1)=N\NC(=O)c1ccc(Br)cc1 0.43%, Cc1ccccc1S(=O)(=O)N1[C@@H](c2cccc(Cl)c2)C(C(=O)OC(C)(C)C)=CC[C@H]1c1ccc(Cl)cc1 3.52%, COC(=O)[C@]12C[C@H](CC(=O)N3CCN(C(=O)C4CC4)CC3)C(=O)N(Cc3ccc4c(c3)OCO4)C1=C[C@H](C(C)(C)C)O[C@@H]2C 1.7%, Cc1cccc(C(=O)Nc2c(-c3ccc(F)cc3)nc3ncccn23)c1 0.58%, CCOC(=O)[C@]12CCCC3=C1N(CCC3)C(=O)[C@@H](CC(=O)N1CCSCC1)C2 -0.18%, CCOc1ccccc1Nc1nnc(SCc2ccc(C(=O)OC)o2)s1 0.96%, Cc1ccc(C(=O)N(Cc2ccccn2)CC2CCCO2)cc1 (centres undefined) -0.73%, CCOC(=O)[C@]12CCCCC/C=C\1N(Cc1ccc(OC)cc1)C(=O)[C@H]2CC(=O)NCc1ccc(C)o1 3.94%
